From PubChem
The list is not random: actives were taken first. Their share in the collection is about 2.8%.
PI4K2A block: blocks human PI4K2A kinase activity. purified PI4K2A, ADP-Glo luminescence, 1 h; stronger effect = lower value. activity change, negative = inhibition, % at 76.9 µM. 0.13% of 420,000 active; in the data active = activity change below about -50%; inconclusive = mostly about -30% to -49%;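 also: -100% = wells without enzyme as full effect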
Target sequence (Q9BTU6 whole entry, looked up): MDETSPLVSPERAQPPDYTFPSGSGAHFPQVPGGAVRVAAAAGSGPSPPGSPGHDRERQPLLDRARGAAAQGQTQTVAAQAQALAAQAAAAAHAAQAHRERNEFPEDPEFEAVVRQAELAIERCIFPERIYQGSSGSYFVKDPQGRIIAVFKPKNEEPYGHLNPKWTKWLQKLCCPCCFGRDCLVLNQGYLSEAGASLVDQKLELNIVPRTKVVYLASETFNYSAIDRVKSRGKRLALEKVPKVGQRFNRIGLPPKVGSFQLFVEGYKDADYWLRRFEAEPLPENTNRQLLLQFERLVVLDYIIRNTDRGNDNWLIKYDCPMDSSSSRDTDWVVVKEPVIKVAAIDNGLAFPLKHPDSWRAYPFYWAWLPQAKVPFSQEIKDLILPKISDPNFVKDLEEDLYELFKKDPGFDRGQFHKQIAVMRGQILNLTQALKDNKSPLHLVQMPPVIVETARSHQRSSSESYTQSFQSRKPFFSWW
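PI4K2A activity was measured by ADP-Glo luminescence: enzyme (4 ug/mL stock) and phosphatidylinositol (1.2 mM stock) in Tris pH 7.5/MgCl2/EGTA/Triton X-100 buffer were reacted with ATP (300 microM stock) for one hour at ambient temperature.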
DRD3 antagonist: D3 dopamine receptor (human) antagonism; P35462; D3R cells, DiscoveRx beta-arrestin luminescence, antagonist mode; stronger effect = lower value; max response, negative = inhibition, %; 2.5% of 360,000 active; AID 652054; in the data active = max response below about -50%; inconclusive = no clear call, values can overlap the other calls; also: % is scaled to controls: 0 for no effect and ±100 for the full control effect
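Cells plated overnight at 1500 cells/well, then exposed to library compounds with dopamine controls for 90 minutes at 37 degrees C. DiscoveRx reagent added for 30–60 minutes at room temperature; luminescence read, quantitative HTS format.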
DRD3 agonist: activates the human D3 dopamine receptor; D3R DiscoveRx beta-arrestin cells, luminescence, 90 min; max activation, %; 0.58% of 410,000 active; in the data active = max activation above about 30%; also: 0% is about no effect
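Cells at 1500/well, incubated overnight, then treated with pinned compounds (dopamine as control) for 90 min at 37 degrees C. DiscoveRx reagent added for 30 - 60 minutes at room temperature; luminescence read.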
RGS4 inh: inhibitors of human regulator of G protein signaling 4; Potency, µM (titrated, usually from 114 µM), for the others: top-dose activity change, negative = inhibition, hits mostly inhibitors; Transcreener GDP fluorescence polarization, RGS4-accelerated GTP hydrolysis; AID 504845; 0.039% of 390,000 active; active = well fitted inhibition curve with a large enough effect; inconclusive = small, poorly fitted or top-dose-only effect; inactive = no such curve, though single readings can be large or run the other way; also: potency is read from the fitted curve at half-maximal effect; % is scaled to controls: 0 for no effect and ±100 for the full control effect; nearly all actives have a fitted effect of over 75% in size
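MLSMR compounds (23 nl, pin-transferred) preincubated 10 min at room temperature with a 500nM (2x) first reagent, then RGS4 at 900nM (2x) plus Transcreener GDP mix added; fluorescence polarization (620/688 nm) read before and after 90 min at 30 °C.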
LDHA inh: inhibitors of human lactate dehydrogenase A; activity change, % (values are at about 110 or 230 µM); purified LDHA, NADH/diaphorase-resazurin fluorescence; stronger effect = lower value; AID 1347041; 0.15% of 480,000 active; in the data active = activity change below about -30%; inconclusive = mostly about -25% to -30%;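 also: plate controls were DMSO wells for no effect and wells without enzyme for full effect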
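Enzyme activity of human lactate dehydrogenase 5 (2 nM; 0.06 mM NADH, 0.2 mM pyruvate, 5 min, RT) is measured via a resazurin/diaphorase fluorescence readout of residual NADH.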
pAkt inh: inhibitors of Akt phosphorylation | Neuro2A IGF-stimulated pAkt S473 HTRF, 20 min; stronger effect = lower value | AID 651550 | 0.32% of 360,000 active | activity change, % for hits at 50 µM; in the data active = activity change below about -80%; inconclusive = mostly about -51% to -80%; also: % is scaled to controls: 0 for no effect and ±100 for the full control effect
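Neuro2A cells in DMEM with 0.5% FBS, overnight at 37 deg C, given compound at single 50 µM final, then IGF (6 nM final) for 20 min at 37 deg C. Lysed; phospho-Akt Ser473 by HTRF after 24 h, 665/615 ratio.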
Starred values were filed as active, the others as inactive; i = inactive; ? = inconclusive; · = not tested or not shown; [ ] = remark or other dose.

SMILES	PI4K2A block	DRD3 antagonist	DRD3 agonist	RGS4 inh	LDHA inh	pAkt inh
C(=C\c1nc2ccccc2[nH]1)/c1ccccc1	-55*	-23	-2	28%	-2	i
CCCCN1C(=O)C(=O)c2cc(Cl)ccc21	15	-120*	-11	?	16	i
CCCN1CCC(C(=O)NC(c2ccc(Cl)cc2)c2ccsc2)CC1 (centres undefined)	-11	-56*	-14	·	-3	i
COc1ccccc1N1CCN(C2CCCN(S(=O)(=O)c3ccc(C)cc3)C2)CC1 (centres undefined)	0	-80*	-25	31%	-3	i
COc1cc(/C=C(/C#N)C(=O)c2c[nH]c3cc(F)ccc23)cc(OC)c1	·	·	·	·	27	·
COc1ccc(C2=Nc3ccc(C)cc3C(c3ccccc3)N2CC(=O)NN)cc1 (centres undefined)	-17	-105*	-31	-18%	-4	i
CSc1ccccc1NS(=O)(=O)c1ccc2c(c1)OCCO2	1	-85*	0	3%	-1	i
COc1ccccc1N1CCN(CCCCNC(=O)c2ccc3ccccc3c2)CC1	-4	·	·	-6%[56.9 µM]	-6	i
COc1ccc(-c2nc(SC(C)C(=O)NC3CC3)n[nH]2)c(OC)c1 (centres undefined)	·	·	·	·	15	·
COc1ccc(C(CNC(=O)c2cccc(S(=O)(=O)N3CCCCC3)c2)N2CCCC2)cc1 (centres undefined)	-2	-51*	-12	31%	-5	i
Cc1ccc(C(=O)NCCN2C3=NC[C@H](Cc4ccc(O)cc4)N3C[C@H]2Cc2ccc(O)cc2)cc1Br	-3	?	-53	-11%	2	i
O=C(O)C1=NN(c2cc(Cl)c(S(=O)(=O)O)cc2Cl)C(=O)C1	-6	-9	-5	9%	12	i
COc1ccc(OCC(O)CN2CCN(c3ccc(OC)cc3)CC2)cc1 (centres undefined)	1	?	-18	3%	3	i
Cn1nc(C(=O)NC(CC(=O)O)c2ccccc2)c2ccccc2c1=O (centres undefined)	·	·	·	·	-23	·
CCc1c(C(=O)Nc2sc(C)c(C)c2C#N)csc1C	·	·	·	·	9	·
COc1ccc(NC(=S)Nc2ccc(N)c([N+](=O)[O-])c2)cc1	-53*	-82*	-1	-20%	1	i
Cc1ccc(C(=O)n2nc(NCc3ccccc3)nc2NCc2ccccc2)cc1	·	·	·	·	-13	·
COc1cc(-c2nnc(-c3ccco3)o2)ccc1OCc1ccccc1	-2	36	30*	15%	-1	i
O=C(NNC(=O)c1sc2cccc(Cl)c2c1Cl)NC1CCCCC1	10	-74*	-18	8%	-6	i
CC(CN1CCN(C)CC1)OC(=O)c1ccc(Cl)cc1 (centres undefined)	-2	-14	-11	-4%	-2	i
Cc1cccnc1C(NC(=O)C1CCN(CCCc2ccccc2)CC1)c1ccc(F)cc1 (centres undefined)	-1	-70*	-20	·	-8	i
Cc1cc(C)cc(N2CCCC2=O)c1	-4	17	-9	38%	-7	i
CCOc1ccc(CN2CCN(Cc3cc4c(cc3Cl)OCO4)CC2CCO)cc1 (centres undefined)	1	-64*	-40	5%	-4	i
Cc1cc(C(=O)CN2C(=O)NC(c3ccccc3)(c3ccccc3)C2=O)c(C)n1Cc1ccccc1	7	1	1	4%	-9	-136%*
CCSC1=N/C(=C\c2sccc2C)C(=O)S1	·	·	·	·	8	·
SMILES	PI4K2A block	DRD3 antagonist	DRD3 agonist	RGS4 inh	LDHA inh	pAkt inh
O=C(COc1ccccc1C(=O)Nc1ccccc1)NC(=O)NCc1ccco1	·	·	·	·	3	·
COc1cccc(C(C)(O)c2nc(/C=C/c3ccccc3)cs2)c1 (centres undefined)	-3	-61*	-13	·	-4	i
Cc1ccc2nc(SCC(=O)OCc3ccccc3)nc(=O)n2c1	-4	-55*	-1	32%	4	i
C=C[C@]1(C)C=C2C(=O)[C@@]3(O)OC(=O)[C@@]4(CCCC(C)(C)[C@H]34)[C@@]2(O)CC1	-19	-58*	-9	·	16	i
Oc1c(C(Nc2cccc(C(F)(F)F)c2)c2ccncc2)ccc2cccnc12 (centres undefined)	-2	-54*	7	-31%	13	i
N#CC1=C(N)Oc2c(c(=O)[nH]c3ccccc23)C1c1ccc(F)cc1 (centres undefined)	·	·	·	·	-9	·
